# Laboratory results from PubChem BioAssay (EPA / NIEHS).
# Active and inactive are the calls of the source. How the source made its calls: active means hit-call score of the fitted dose curve at least 0.9, where 1 is the maximum; inactive means score below 0.9.
# How the values were obtained:
# [1] = ATG_CRE_CIS: Attagene CIS-FACTORIAL HepG2 Assay for human cAMP Responsive Element (CRE) binding protein 3 (AID 2282926); conditions: HepG2 CRE cis-reporter, Attagene multiplexed mRNA; actives raise or lower the signal
# Procedure, shortened: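 We dosed HepG2 cells bearing multiple cis-promoter reporter units for 24 h and measured reporter mRNA by RT-PCR with capillary electrophoresis detection. Bidirectional concentration-response fitting used DMSO as negative control.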
# [2] = target: CCAAT/enhancer-binding protein beta (Homo sapiens) (UniProt P17676); assay: ATG_C_EBP_CIS: Attagene CIS-FACTORIAL HepG2 Assay for human CCAAT/Enhancer Binding Protein (C/EBP) beta (AID 2282927); conditions: HepG2 Attagene cis-factorial transcription factor reporter; actives raise or lower the signal
# Procedure, shortened: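 Endogenous C/EBPb-driven reporter transcripts measured in transfected human HepG2 cells at 24 h via RT-PCR and capillary electrophoresis of labelled fragments. Activity fitted in both directions relative to DMSO baseline.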
# [3] = ATG_CMV_CIS: Attagene CIS-FACTORIAL HepG2 Assay for human CMV (Internal Marker) (AID 2282928); conditions: HepG2 CMV promoter reporter, transcription factor profiling; actives raise or lower the signal;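 further: endpoint acts as a background internal control marker rather than a target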
# Procedure, shortened: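 CMV internal-marker background readout in transiently transfected HepG2 cells bearing cis-regulated reporter units. Reporter mRNA is measured 24 h after dosing by RT-PCR and capillary electrophoresis, with bidirectional fitting against DMSO.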
# [4] = ATG_DR4_LXR_CIS: Attagene CIS-FACTORIAL HepG2 Assay for human Liver X Receptor (LXR), DR4 submotif (AID 2282929); conditions: HepG2 Attagene DR4 cis-reporter, mRNA transcription; actives raise or lower the signal
# Procedure, shortened: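 HepG2 cells transiently transfected with cis-promoter-driven multiplexed reporter units (DR4 element) were dosed for 24 h. Reporter mRNA was quantified by RT-PCR, fluorescent primer extension, HpaI digestion and capillary electrophoresis; bidirectional fitting versus DMSO baseline.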
# [5] = target: Aryl hydrocarbon receptor (Homo sapiens) (UniProt P35869); assay: ATG_Ahr_CIS: Attagene CIS-FACTORIAL HepG2 Assay for human Aryl Hydrocarbon Receptor (Ahr) (AID 2282930); conditions: HepG2 AhR cis-factorial reporter transcription; actives raise or lower the signal
# Procedure, shortened: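 Reporter mRNA levels, quantified by RT-PCR and fluorescent capillary electrophoresis, reflect endogenous AhR transcriptional activity in HepG2 cells carrying transfected cis-promoter reporter constructs. Readout at 24 h post-dose; gain or loss fitted against DMSO baseline.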
# [6] = ATG_AP_1_CIS: Attagene CIS-FACTORIAL HepG2 Assay for human Activator Protein 1 (AP-1) (AID 2282931); conditions: HepG2 Attagene cis-factorial AP-1 reporter mRNA; actives raise or lower the signal
# Procedure, shortened: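 HepG2 cells transiently transfected with cis-element-driven multiplex reporter units; 24 h compound exposure. Reporter mRNA quantified by RT-PCR, FAM-labelled fragments resolved by capillary electrophoresis; bidirectional fit versus DMSO baseline.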
# [7] = ATG_AP_2_CIS: Attagene CIS-FACTORIAL HepG2 Assay for human Activator Protein 2 (AP-2) (AID 2282932); conditions: HepG2 AP-2 cis-reporter, Attagene transcription factor profiling; actives raise or lower the signal
# Procedure, shortened: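 HepG2, transient MRTU transfection, cis-regulated reporters; 24 h compound exposure; RNA isolated, RT-PCR, 6-FAM labelling, HpaI digest, CE fluorescence. DMSO = negative control/baseline, bidirectional fit.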
# [8] = ATG_BRE_CIS: Attagene CIS-FACTORIAL HepG2 Assay for human Bone Morphogenetic Protein (BMP) Response Element (BRE) (AID 2282933); conditions: HepG2 BMP response element reporter, Attagene transcription factor profiling; actives raise or lower the signal
# Procedure, shortened: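 HepG2 cells transiently transfected with multiplexed cis-element reporter units were dosed with chemical for 24 h. Reporter mRNA was measured by RT-PCR with fluorescent labelling, HpaI digestion and capillary electrophoresis; bidirectional fitting relative to DMSO.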
# [9] = target: Transcription factor E2F1 (Homo sapiens) (UniProt Q01094); assay: ATG_E2F_CIS: Attagene CIS-FACTORIAL HepG2 Assay for human E2F Transcription Factor 1 (AID 2282935); conditions: HepG2 Attagene cis-reporter, E2F reporter RNA transcripts; actives raise or lower the signal
# Procedure, shortened: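 Cis-element reporter mRNA induction in transiently transfected HepG2, 24 h exposure. Activity fitted in both directions relative to DMSO negative control.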
# [10] = ATG_E_Box_CIS: Attagene CIS-FACTORIAL HepG2 Assay for human Enhancer Box (E-box) (AID 2282936); conditions: HepG2 E-box cis-reporter transcription, actives raise or lower the signal
# Procedure, shortened: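 Cells: HepG2 (human liver), transient MRTU transfection. Exposure 24 h. RNA → oligo(dT) RT → PCR → 6-FAM label → HpaI → CE. Activity fitted both directions relative to DMSO.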
# [11] = ATG_M_61_CIS: Attagene CIS-FACTORIAL HepG2 Assay for M61 Transcription Factor (Internal Marker) (AID 2282937); conditions: HepG2 Attagene CIS-FACTORIAL M61 internal marker reporter; actives raise or lower the signal
# Procedure, shortened: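 HepG2 cells transiently transfected with cis-element-driven multiple reporter transcription units, dosed for 24 h. Reporter mRNA measured by RT-PCR, 6-FAM primer-extension labelling, HpaI digestion and capillary electrophoresis; bidirectional fit versus DMSO baseline.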
# [12] = ATG_EGR_CIS: Attagene CIS-FACTORIAL HepG2 Assay for human Early Growth Response 1 (EGR1) (AID 2282938); conditions: HepG2 Attagene CIS-FACTORIAL EGR reporter mRNA; actives raise or lower the signal
# Procedure, shortened: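 HepG2 cells transiently transfected with cis-promoter-driven multiplexed reporter transcription units; reporter mRNA measured 24 h after compound dosing by RT-PCR, 6-FAM primer extension, HpaI digestion and capillary electrophoresis. Bidirectional fit versus DMSO baseline.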
# [13] = ATG_M_19_CIS: Attagene CIS-FACTORIAL HepG2 Assay for M19 Transcription Factor (Internal Marker) (AID 2282939); conditions: HepG2 Attagene CIS-FACTORIAL M19 internal marker reporter; actives raise or lower the signal
# Procedure, shortened: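 HepG2 cells transiently transfected with cis-regulated multiple reporter transcription units were dosed for 24 h; reporter mRNA was quantified by RT-PCR, 6-FAM primer-extension labelling, HpaI digestion and capillary electrophoresis, with bidirectional fitting against DMSO baseline.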
# [14] = ATG_ERE_CIS: Attagene CIS-FACTORIAL HepG2 Assay for Estrogen Response Element (ERE) (AID 2282940); conditions: HepG2 ERE cis-reporter, Attagene RNA transcript; actives raise or lower the signal
# Procedure, shortened: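 HepG2 cells transiently transfected with cis-promoter-driven multiplexed reporter transcription units report endogenous TF activity. After 24 h compound exposure, reporter mRNA is quantified by RT-PCR with capillary electrophoresis fluorescence; bidirectional fitting versus DMSO baseline.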
# [15] = ATG_Ets_CIS: Attagene CIS-FACTORIAL HepG2 Assay for human Erythroblast Transformation Specific (ETS) (AID 2282941); conditions: HepG2 ETS cis-reporter transcription, actives raise or lower the signal
# Procedure, shortened: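 HepG2 cells transfected with multiple cis-regulated reporter units measuring endogenous ETS-driven transcription, 24 h after dosing. Reporter mRNA quantified by RT-PCR with capillary electrophoresis; bidirectional fit relative to DMSO.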
# [16] = target: Hepatocyte nuclear factor 3-beta (Homo sapiens) (UniProt Q9Y261); assay: ATG_FoxA2_CIS: Attagene CIS-FACTORIAL HepG2 Assay for human Forkhead box A2 (FOXA2) (AID 2282942); conditions: HepG2 cis-reporter transcription factor activity, 24 h; actives raise or lower the signal
# Procedure, shortened: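 HepG2 cells transiently transfected with multiple cis-regulated reporter transcription units, dosed for 24 h. Reporter mRNA measured by RT-PCR, 6-FAM labelling, HpaI digestion and capillary electrophoresis; bidirectional fitting against DMSO baseline.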
# [17] = ATG_FoxO_CIS: Attagene CIS-FACTORIAL HepG2 Assay for human Forkhead box O (FoxO) (AID 2282943); conditions: HepG2 Attagene cis-reporter, FoxO element, mRNA; actives raise or lower the signal
# Procedure, shortened: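 Endogenous transcription factor activity read from multiplexed cis-promoter reporter transcripts in transiently transfected HepG2, 24 h after dosing. Reporter RNA measured via RT-PCR plus capillary electrophoresis of FAM-labeled products; gain or loss relative to DMSO.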
# [18] = ATG_GATA_CIS: Attagene CIS-FACTORIAL HepG2 Assay for human GATA Binding Protein (AID 2282944); conditions: HepG2 GATA cis-element reporter, Attagene multiplex mRNA; actives raise or lower the signal
# Procedure, shortened: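 HepG2 cells transiently transfected with multiplexed cis-element reporter units reflecting endogenous transcription factor activity; reporter mRNA measured after 24 h dosing by RT-PCR, 6-FAM labeling, HpaI digestion and capillary electrophoresis. Bidirectional fitting versus DMSO baseline.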
# [19] = ATG_GLI_CIS: Attagene CIS-FACTORIAL HepG2 Assay for human Zinc Finger Protein GLI1 (AID 2282945); conditions: HepG2, Attagene cis-factorial reporter mRNA, GLI element; actives raise or lower the signal
# Procedure, shortened: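 Bidirectional curve fits relative to DMSO, using reporter mRNA levels from RT-PCR plus capillary electrophoresis. Cells were HepG2 transiently carrying cis-regulated reporter constructs, harvested 24 h after dosing.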
# Sequence of Aryl hydrocarbon receptor (Homo sapiens) (P35869 whole entry, looked up): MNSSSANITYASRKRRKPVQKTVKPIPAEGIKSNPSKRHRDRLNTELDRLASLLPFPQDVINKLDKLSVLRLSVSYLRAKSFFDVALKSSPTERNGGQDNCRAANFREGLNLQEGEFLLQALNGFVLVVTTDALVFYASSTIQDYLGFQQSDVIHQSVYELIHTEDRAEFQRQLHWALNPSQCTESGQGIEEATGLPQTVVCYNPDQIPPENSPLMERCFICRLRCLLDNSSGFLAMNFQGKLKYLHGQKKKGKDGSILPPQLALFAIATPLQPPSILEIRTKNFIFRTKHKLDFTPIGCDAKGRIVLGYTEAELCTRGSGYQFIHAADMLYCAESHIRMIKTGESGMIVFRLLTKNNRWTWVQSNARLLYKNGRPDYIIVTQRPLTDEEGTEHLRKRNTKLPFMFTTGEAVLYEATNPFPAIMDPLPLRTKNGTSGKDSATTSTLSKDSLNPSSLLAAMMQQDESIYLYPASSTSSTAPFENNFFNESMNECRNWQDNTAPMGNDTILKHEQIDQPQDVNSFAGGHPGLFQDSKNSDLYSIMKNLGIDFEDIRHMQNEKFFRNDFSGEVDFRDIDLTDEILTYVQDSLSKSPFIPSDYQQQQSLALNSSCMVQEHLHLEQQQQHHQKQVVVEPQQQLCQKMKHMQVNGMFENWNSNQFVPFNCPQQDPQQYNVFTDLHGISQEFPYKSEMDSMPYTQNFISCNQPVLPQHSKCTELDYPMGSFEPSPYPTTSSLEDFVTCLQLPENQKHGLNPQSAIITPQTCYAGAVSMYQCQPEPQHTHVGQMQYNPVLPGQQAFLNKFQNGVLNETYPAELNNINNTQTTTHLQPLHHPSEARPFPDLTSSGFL
# Sequence of Hepatocyte nuclear factor 3-beta (Homo sapiens) (Q9Y261 whole entry, looked up): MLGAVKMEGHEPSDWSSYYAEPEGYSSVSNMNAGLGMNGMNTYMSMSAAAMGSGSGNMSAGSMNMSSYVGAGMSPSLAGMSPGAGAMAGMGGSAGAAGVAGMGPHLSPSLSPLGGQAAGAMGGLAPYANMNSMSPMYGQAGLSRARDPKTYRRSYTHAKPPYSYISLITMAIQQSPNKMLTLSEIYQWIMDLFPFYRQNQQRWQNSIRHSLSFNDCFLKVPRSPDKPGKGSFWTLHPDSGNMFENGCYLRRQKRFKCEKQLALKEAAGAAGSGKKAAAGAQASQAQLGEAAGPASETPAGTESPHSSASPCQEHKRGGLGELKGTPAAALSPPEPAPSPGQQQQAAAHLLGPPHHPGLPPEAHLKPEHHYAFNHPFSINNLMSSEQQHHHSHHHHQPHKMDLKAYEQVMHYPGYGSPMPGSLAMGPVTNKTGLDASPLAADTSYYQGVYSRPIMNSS
# Sequence of CCAAT/enhancer-binding protein beta (Homo sapiens) (P17676 whole entry, looked up, the tested form may be a part): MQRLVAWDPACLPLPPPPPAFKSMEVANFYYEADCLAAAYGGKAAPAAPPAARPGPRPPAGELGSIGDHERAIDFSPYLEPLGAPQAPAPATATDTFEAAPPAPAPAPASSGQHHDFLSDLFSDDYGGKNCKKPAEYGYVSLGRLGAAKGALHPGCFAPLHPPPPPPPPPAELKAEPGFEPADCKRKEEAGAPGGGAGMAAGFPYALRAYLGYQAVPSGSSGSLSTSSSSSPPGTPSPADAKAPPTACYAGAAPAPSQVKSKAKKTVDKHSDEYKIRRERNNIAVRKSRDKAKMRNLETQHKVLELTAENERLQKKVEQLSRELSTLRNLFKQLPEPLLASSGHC
# Sequence of Transcription factor E2F1 (Homo sapiens) (Q01094 whole entry, looked up): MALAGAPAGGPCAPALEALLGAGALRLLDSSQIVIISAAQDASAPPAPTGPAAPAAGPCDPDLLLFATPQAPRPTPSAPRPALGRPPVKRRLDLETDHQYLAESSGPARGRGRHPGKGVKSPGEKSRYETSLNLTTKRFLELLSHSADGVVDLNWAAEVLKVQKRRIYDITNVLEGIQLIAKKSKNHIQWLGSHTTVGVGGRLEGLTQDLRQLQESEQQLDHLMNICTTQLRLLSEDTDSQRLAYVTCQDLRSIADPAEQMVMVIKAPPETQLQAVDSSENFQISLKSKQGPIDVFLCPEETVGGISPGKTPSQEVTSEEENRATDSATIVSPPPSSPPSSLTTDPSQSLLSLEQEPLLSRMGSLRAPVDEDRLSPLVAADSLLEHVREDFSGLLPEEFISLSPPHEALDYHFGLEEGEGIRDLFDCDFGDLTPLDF
smiles,measurement,setting,value
O=[N+]([O-])c1ccc(C=Cc2ccc([N+](=O)[O-])cc2S(=O)(=O)O)c(S(=O)(=O)O)c1,outcome,[1],inactive
same,outcome,[2],inactive
same,outcome,[3],inactive
same,outcome,[4],inactive
same,outcome,[5],inactive
same,outcome,[6],inactive
same,outcome,[7],inactive
same,outcome,[8],inactive
same,outcome,[9],inactive
same,outcome,[10],inactive
same,outcome,[11],inactive
same,outcome,[12],inactive
same,outcome,[13],inactive
same,AC50,[14],62.3 µM (active)
same,outcome,[15],inactive
same,outcome,[16],inactive
same,outcome,[17],inactive
same,outcome,[18],inactive
same,outcome,[19],inactive
CC(C)Oc1ccccc1O,outcome,[1],inactive
same,outcome,[2],inactive
same,outcome,[3],inactive
same,outcome,[4],inactive
same,AC50,[5],47.8 µM (active)
same,outcome,[6],inactive
same,outcome,[7],inactive
same,outcome,[8],inactive
same,outcome,[9],inactive
same,outcome,[10],inactive
same,outcome,[11],inactive
same,outcome,[12],inactive
same,outcome,[13],inactive
same,outcome,[14],inactive
same,outcome,[15],inactive
same,outcome,[16],inactive
same,outcome,[17],inactive
same,outcome,[18],inactive
same,outcome,[19],inactive
Cc1c(N(C)C)c(=O)n(-c2ccccc2)n1C,outcome,[1],inactive
same,outcome,[2],inactive
same,outcome,[3],inactive
same,outcome,[4],inactive
same,AC50,[5],64.9 µM (active)
same,outcome,[6],inactive
same,outcome,[7],inactive
same,outcome,[8],inactive
same,outcome,[9],inactive
same,outcome,[10],inactive
same,outcome,[11],inactive
same,outcome,[12],inactive
same,outcome,[13],inactive
same,outcome,[14],inactive
same,outcome,[16],inactive
same,outcome,[17],inactive
same,outcome,[18],inactive
same,outcome,[19],inactive
